# PubChem BioAssay (NCATS)
# Results filed as inconclusive are left out. A number with no mark means an inactive call. The list shows a part of the results. Active and inactive are the calls of the source. Unless noted, the call rests on the fitted dose curve; in most records, active means well fitted curve in the direction sought with a large enough effect; inconclusive means small, poorly fitted or top-dose-only effect, or another doubt; inactive means no such curve, though single readings can be large; an effect the other way counts as inactive or inconclusive.
# Tests used:
# [1] = molecular target: Cytochrome P450 3A4 (Homo sapiens) (UniProt P08684); assay: qHTS Assay for Inhibitors and Substrates of Cytochrome P450 3A4 (AID 884); further: nearly all actives have a fitted effect of over 50% in size; further: potency means the concentration at half of the fitted maximal effect
# Sequence of Cytochrome P450 3A4 (Homo sapiens) (P08684 whole entry, looked up): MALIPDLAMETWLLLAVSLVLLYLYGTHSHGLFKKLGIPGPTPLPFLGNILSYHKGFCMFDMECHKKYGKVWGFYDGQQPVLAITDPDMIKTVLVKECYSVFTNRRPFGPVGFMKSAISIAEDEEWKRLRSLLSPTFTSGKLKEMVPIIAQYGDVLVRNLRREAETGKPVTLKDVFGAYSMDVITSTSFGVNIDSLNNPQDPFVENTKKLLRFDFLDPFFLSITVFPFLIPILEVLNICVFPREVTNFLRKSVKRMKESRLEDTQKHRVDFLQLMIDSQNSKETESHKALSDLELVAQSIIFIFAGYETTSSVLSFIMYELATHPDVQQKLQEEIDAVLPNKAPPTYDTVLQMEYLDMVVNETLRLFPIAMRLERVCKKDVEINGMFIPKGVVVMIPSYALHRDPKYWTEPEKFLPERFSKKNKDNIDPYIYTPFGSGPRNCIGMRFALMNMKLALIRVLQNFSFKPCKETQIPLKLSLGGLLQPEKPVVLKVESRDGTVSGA
# Summary of the method: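 Luminescent readout of luciferin produced by CYP3A4 (20 nM) dealkylation of Luciferin-PPXE, 25 uM (its KM). NADPH-driven reaction ran 60 min at RT after 10 min compound preincubation; data scaled to 57 uM ketoconazole as 100% inhibition.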
# [2] = molecular target: Dual specificity protein kinase CLK4 (Homo sapiens) (UniProt Q9HAZ1); assay: qHTS Assay for Inhibitors of CDC-like Kinase 4 (Kinase-Glo Assay) (AID 1770); further: nearly all actives have a fitted effect of over 65% in size; further: potency means the concentration at half of the fitted maximal effect
# Sequence of Dual specificity protein kinase CLK4 (Homo sapiens) (Q9HAZ1 whole entry, looked up): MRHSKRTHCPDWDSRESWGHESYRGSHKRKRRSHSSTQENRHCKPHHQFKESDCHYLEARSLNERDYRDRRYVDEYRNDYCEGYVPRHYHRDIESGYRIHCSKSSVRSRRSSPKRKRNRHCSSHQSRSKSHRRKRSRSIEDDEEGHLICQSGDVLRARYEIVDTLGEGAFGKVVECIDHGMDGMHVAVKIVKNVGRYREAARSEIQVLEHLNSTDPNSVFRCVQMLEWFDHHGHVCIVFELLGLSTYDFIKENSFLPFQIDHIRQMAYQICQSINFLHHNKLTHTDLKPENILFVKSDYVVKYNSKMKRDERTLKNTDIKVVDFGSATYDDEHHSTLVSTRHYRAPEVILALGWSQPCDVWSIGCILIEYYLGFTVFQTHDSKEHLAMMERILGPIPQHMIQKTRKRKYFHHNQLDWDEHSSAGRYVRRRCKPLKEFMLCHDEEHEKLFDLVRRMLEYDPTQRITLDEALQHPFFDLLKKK
# Summary of the method: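 Readout: Kinase-Glo luminescence from ATP left after a 4.5 h room-temperature reaction of 25 nM Clk4 with 100 uM RS peptide and 1 uM ATP (final). Buffer: 25 mM Tris pH 7.5, 10 mM MgCl2.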
# [3] = molecular target: Dual specificity protein kinase CLK4 (Homo sapiens) (UniProt Q9HAZ1); assay: qHTS Assay for Inhibitors of CDC-like Kinase 4 (ADP-Glo Assay) (AID 1771); further: nearly all actives have a fitted effect of over 70% in size; further: potency means the concentration at half of the fitted maximal effect
# Summary of the method: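 Compounds are pin-transferred onto substrate mix (100 uM RS peptide, 1 uM ATP), then 25 nM Clk4 is added. After 1 hr at room temperature, ADP-Glo reagent runs 45 min, detection reagent 30 min, then luminescence is read.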
# [4] = molecular target: Dual specificity protein kinase CLK4 (Homo sapiens) (UniProt Q9HAZ1); assay: qHTS Assay for Inhibitors of CDC-like Kinase 4 (ADP-FP Assay) (AID 1795); further: nearly all actives have a fitted effect of over 60% in size; further: potency means the concentration at half of the fitted maximal effect
# Summary of the method: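 FP readout: Orange Transcreener ADP2 tracer (4 nM) plus ADP antibody, read after 30 min at room temperature. Kinase step: 6.25 nM Clk4, 100 uM RS peptide, 1 uM ATP, pH 7.5, 1 h.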
# [5] = molecular target: Vitamin D3 receptor (Homo sapiens) (UniProt P11473); assay: qHTS for Inhibitors of the vitamin D receptor (VDR): Hit Validation in Primary Screen (AID 602199); settings: VDR-coactivator inhibition assay, qHTS confirmation; further: potency means the concentration at half of the fitted maximal effect
# Sequence of Vitamin D3 receptor (Homo sapiens) (P11473 whole entry, looked up, the tested form may be a part): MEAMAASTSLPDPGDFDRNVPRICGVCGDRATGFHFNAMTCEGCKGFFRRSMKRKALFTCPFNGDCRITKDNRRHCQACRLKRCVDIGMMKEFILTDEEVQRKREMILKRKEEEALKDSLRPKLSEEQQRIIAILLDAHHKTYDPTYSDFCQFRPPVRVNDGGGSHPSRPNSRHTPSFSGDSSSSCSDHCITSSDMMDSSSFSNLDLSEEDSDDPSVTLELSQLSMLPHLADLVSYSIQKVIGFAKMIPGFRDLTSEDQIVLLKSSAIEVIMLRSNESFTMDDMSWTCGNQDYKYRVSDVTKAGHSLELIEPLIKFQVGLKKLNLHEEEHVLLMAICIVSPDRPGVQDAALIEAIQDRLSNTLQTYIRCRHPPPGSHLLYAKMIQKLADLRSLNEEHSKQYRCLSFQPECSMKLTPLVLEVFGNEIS
# Summary of the method: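 With 800 nM VDR and 5 uM LG19078 agonist present, compounds were incubated 2 h at ambient temperature with Alexa 647-labelled SRC2-3. Displacement was read as polarization at 620/688 nm.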
# [6] = molecular target: Vitamin D3 receptor (Homo sapiens) (UniProt P11473); assay: qHTS for Inhibitors of the vitamin D receptor (VDR): Hit Validation using a Fluorescein Assay (AID 602200); settings: VDR-coactivator binding, fluorescein fluorescence polarization; further: potency means the concentration at half of the fitted maximal effect
# Summary of the method: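 Compounds added to VDR ligand-binding domain (1.5 uM) with agonist LG19078 (5 uM) and 5 nM SRC2-3 fluorescein peptide, final concentrations. After 2 h at ambient temperature, polarization of fluorescein emission (Ex 495 nm/Em 520 nm) measured.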
# [7] = molecular target: Cytochrome P450 2C19 (Homo sapiens) (UniProt P33261); assay: qHTS Assay for Inhibitors and Substrates of Cytochrome P450 2C19 (AID 899); further: potency means the concentration at half of the fitted maximal effect; nearly all actives have a fitted effect of over 60% in size
# Sequence of Cytochrome P450 2C19 (Homo sapiens) (P33261 whole entry, looked up): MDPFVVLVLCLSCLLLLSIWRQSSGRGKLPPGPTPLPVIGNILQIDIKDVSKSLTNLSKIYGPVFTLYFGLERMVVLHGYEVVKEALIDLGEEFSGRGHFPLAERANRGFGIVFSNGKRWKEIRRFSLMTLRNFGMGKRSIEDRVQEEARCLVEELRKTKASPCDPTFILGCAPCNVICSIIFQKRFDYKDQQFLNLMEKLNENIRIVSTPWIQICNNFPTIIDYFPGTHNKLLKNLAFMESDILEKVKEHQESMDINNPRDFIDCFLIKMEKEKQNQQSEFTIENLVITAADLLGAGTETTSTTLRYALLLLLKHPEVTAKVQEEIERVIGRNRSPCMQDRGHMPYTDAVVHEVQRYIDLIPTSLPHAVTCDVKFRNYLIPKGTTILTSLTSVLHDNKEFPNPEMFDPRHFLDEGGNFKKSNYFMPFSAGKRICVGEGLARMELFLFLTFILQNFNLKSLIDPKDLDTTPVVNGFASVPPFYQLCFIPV
# Summary of the method: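 Reactions contain 5nM enzyme, 10uM Luciferin-H EGE (KM) and 50mM KPO4; compound preincubates 10 min at 37C, NADPH regeneration starts turnover for 60 min. Luminescence after detection reagent gives activity.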
# [8] = qHTS Assay for Identification of Small Molecule Agonists for Hypoxia Response Element Signaling Pathway (AID 914; active means well fitted activation curve with a large enough effect in the signal ratio, with a control signal flat, not every such curve was filed as active; the % refers to the signal ratio; further: % of control where 0% means no effect); settings: ME-180 (cervical carcinoma) HRE-bla reporter, beta-lactamase ratio, CoCl2, 17 h; activation: active compounds read high
# Summary of the method: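 Positive modulation of EC50 CoCl2-induced hypoxia response element signaling is measured in ME-180 cells with a beta-lactamase reporter. Compounds are titrated, incubation runs 17 hours, and %Activity derives from the blue/green ratio.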
structure (smiles),measurement,setting,value
O=C(c1cccc(F)c1)N1CCC2(CC1)CCN(c1ccc(-c3ccccc3)cc1)CC2,Potency,[1],inactive
CN1CCN(c2ncc3nc(-c4cccc(C#N)c4)c(=O)n(CCC#N)c3n2)CC1,Potency,[2],inactive
same,Potency,[3],inactive
Cc1nc2cnc(Oc3ccccc3)nc2n(C2CC2)c1=O,Potency,[2],inactive
same,Potency,[3],inactive
same,Potency,[4],inactive
CCCCOc1ccc(CN2C(=O)C(=O)c3cc(Br)cc(C)c32)cc1OC,Potency,[5],10 µM (active)
same,Potency,[6],8.91 µM (active)
COc1cccc(Nc2ncc3ncc(=O)n(Cc4cccs4)c3n2)c1,Potency,[2],0.708 µM (active)
same,Potency,[3],0.794 µM (active)
same,Potency,[4],0.501 µM (active)
O=c1c(-c2cccs2)nc2cnc(N3CCNCC3)nc2n1Cc1cccs1,Potency,[1],2.51 µM (active)
same,Potency,[7],5.01 µM (active)
same,Potency,[2],inactive
same,Potency,[4],inactive
Cc1noc(C)c1-c1ccc2ncnc(Nc3ccccc3)c2c1,Potency,[2],6.31 µM (active)
same,Potency,[3],7.94 µM (active)
COC(=O)N1CCC2(CCCN(c3ncccn3)C2)CC1,activation,[8],12.6%
N#Cc1cccc(-c2nc(NCc3cccs3)c3ccccc3n2)c1,Potency,[1],3.98 µM (active)
same,Potency,[2],inactive
same,Potency,[4],inactive
COc1ccccc1-c1cc(N(C)Cc2ccco2)ncn1,Potency,[7],3.98 µM (active)
same,Potency,[2],28.2 µM (active)
same,Potency,[4],inactive
Cc1cnc(CNc2cc(-c3ccc4c(c3)OCO4)ncn2)cn1,Potency,[2],3.98 µM (active)
same,Potency,[3],3.55 µM (active)
same,Potency,[4],12.6 µM (active)
